From PubChem BioAssay (NCI) come the findings set out here.

Compounds without any hit were thinned out: in the full panel of roughly 83,000, 20% have a hit.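 Step 1: grow cells in 96-well plates. Step 2: add test compound at a single concentration. Step 3: incubate 48 h. Step 4: record percent growth.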 Unmarked numbers belong to inactive results. Activity calls are given as the source filed them. How the source made its calls: active means growth percent below 10; inactive means the rest.

Among the test systems are T-47D breast; BT-549 breast; MDA-MB-435 melanoma; SW-620 colon; MCF7 breast; HCT-116 colon; HCC-2998 colon; KM12 colon.
What all share (assay): NCI-60 one-dose screen, 48 h (100 = growth as untreated, 0 = no growth, -100 = all killed)
Conditions in all cases: 10 µM unless noted

Regarding `COc1ccc(NC(=O)COCCOCCNC[C@@H]2C(=O)O[C@H]3[C@H]2CC/C(COC(=O)OC/C2=C/CC[C@@]4(C)O[C@H]4[C@H]4OC(=O)[C@@H](CN(C)C)[C@@H]4CC2)=C\CC[C@@]2(C)O[C@@H]32)c(O)c1C(N)=O`, the growth is 15.8% in the assay with T-47D breast; 56.8% in the assay with BT-549 breast; 49.6% in the assay on MDA-MB-435 melanoma; -6.42% (active) in the assay on SW-620 colon; 19.4% in the assay on MCF7 breast; -38.6% (active) in the assay on HCT-116 colon. Further, the growth in the assay with HCC-2998 colon was 106%; in the assay on KM12 colon, 79.3%.
With `CC(=O)c1cc2c(c(O)c1C)C(=O)C(=O)c1c(O)cccc1-2`, the growth in the assay on T-47D breast was -28.5% (active); with BT-549 breast, -94.4% (active); in the assay on MDA-MB-435 melanoma, -84.3% (active); with SW-620 colon, -69% (active); with MCF7 breast, -55.6% (active); with HCT-116 colon, -85.9% (active). The growth with HCC-2998 colon is -84.2% (active); in the assay with KM12 colon it was -50.5% (active).
For the molecule `O=C1C(Cl)=C(Nc2cccc3cc4ccccc4nc23)C(=O)c2ccccc21`, the growth is 37.9% in the assay on T-47D breast; 91.7% in the assay with BT-549 breast; 59% with MDA-MB-435 melanoma; 31.1% in the assay with SW-620 colon; 20.1% in the assay with MCF7 breast; 17% in the assay with HCT-116 colon. Besides, the growth in the assay on HCC-2998 colon is 50.7%; in the assay with KM12 colon, 52.3%.
As for `O=C(Nc1ccc(-n2ccc3c(NC(=O)c4ccccc4)ncnc32)cc1)c1cccc(C(F)(F)F)c1`, the growth was 57.8% with T-47D breast; 51.9% with BT-549 breast; 38.3% in the assay on MDA-MB-435 melanoma; 29.1% with SW-620 colon; 36.4% in the assay with MCF7 breast; 22.3% in the assay with HCT-116 colon. Further, the growth in the assay with HCC-2998 colon was 59.8%; in the assay on KM12 colon it was 30%.
As to `O=C(CSc1nnc(-c2ccc(Cl)cc2)o1)Nc1ccc(C(=O)/C=C/c2ccccc2)cc1`, the growth with T-47D breast was 107%; in the assay with BT-549 breast, 99.8%; in the assay on MDA-MB-435 melanoma it was 91.4%; with SW-620 colon, 101%; in the assay on MCF7 breast it was 53.1%; in the assay with HCT-116 colon it was 65.7%. Also, the growth was 106% in the assay with HCC-2998 colon and 100% in the assay on KM12 colon.
Regarding `Cc1ccn2cc(Cc3cc(=O)oc4c3ccc3ccccc34)c(=O)nc2c1`, the growth in the assay on T-47D breast was 85.8%; in the assay with BT-549 breast, 99.5%; in the assay with MDA-MB-435 melanoma, 104%; in the assay with SW-620 colon, 103%; with MCF7 breast it was 93.8%; in the assay on HCT-116 colon it was 101%. Also, the results for the growth with HCC-2998 colon and in the assay on KM12 colon were 100% and 101%, respectively.
Take `Cc1cccc(Cc2cnc(NC(=O)CCc3ccc(C)o3)s2)c1`: the growth with T-47D breast was 76.9%; in the assay with BT-549 breast, 5.79% (active); with MDA-MB-435 melanoma it was -23.1% (active); in the assay with SW-620 colon, 30%; in the assay with MCF7 breast, 12.4%; with HCT-116 colon, 11.5%. Also, the growth in the assay with HCC-2998 colon was 23.7%; in the assay on KM12 colon, 12.6%.
Turning to `Nc1nc(=S)ss1`, the growth is 98.9% with T-47D breast; 101% in the assay with BT-549 breast; 102% with MDA-MB-435 melanoma; 99.2% in the assay with SW-620 colon; 98.3% in the assay with MCF7 breast; 97.3% in the assay on HCT-116 colon. Further, the growth with HCC-2998 colon was 97%; with KM12 colon, 111%.
For the molecule `CCn1cc(/C=C2\Oc3cc(OCC#N)ccc3C2=O)c2cc(OC)ccc21`, the growth in the assay with T-47D breast was 48.4%; in the assay on BT-549 breast it was 52.6%; in the assay on MDA-MB-435 melanoma it was -20.7% (active); in the assay with SW-620 colon it was 28%; with MCF7 breast, 20.6%; with HCT-116 colon, 12.4%. Also, the growth with HCC-2998 colon was 55.6%; in the assay on KM12 colon, 23.6%.
Regarding `CC(C)C1(C(C)C)NC(=O)NC1=O`, the growth in the assay on T-47D breast was 109%; in the assay with BT-549 breast, 111%; in the assay with MDA-MB-435 melanoma, 114%; in the assay with SW-620 colon, 127%; in the assay on MCF7 breast, 101%; with HCT-116 colon, 98.5%. For the same molecule, the growth in the assay with HCC-2998 colon was 102%; in the assay on KM12 colon, 138%.
`CN(C)CCNc1nc2ccccc2c2c(=O)c3ccccc3sc12`: the growth in the assay with T-47D breast is 49%; with BT-549 breast, 74.4%; in the assay on MDA-MB-435 melanoma, 8.44% (active); with SW-620 colon, -54% (active); in the assay on MCF7 breast it was -46.9% (active); in the assay with HCT-116 colon, -9.31% (active). The growth in the assay with HCC-2998 colon is -11.3% (active); in the assay with KM12 colon, 18.5%.
As for `O=C1c2ccccc2OC=C(c2ccccc2)N1CCCCN1CCCCC1`, the growth was 0.353% (active) in the assay with T-47D breast; 32.5% with BT-549 breast; 67.4% with MDA-MB-435 melanoma; 71.5% with SW-620 colon; 38.6% in the assay on MCF7 breast; 27.2% with HCT-116 colon. For the same molecule, the values for the growth in the assay with HCC-2998 colon and in the assay on KM12 colon were 69.1% and 49.2%, respectively.
For `S=c1n(CNc2ccc(Cl)nn2)nc(-c2cc(Cl)cc(Cl)c2Cl)n1/N=C/c1ccc(Cl)cc1`, the growth in the assay on T-47D breast is 101%; in the assay on BT-549 breast it was 106%; with MDA-MB-435 melanoma, 89.3%; in the assay on SW-620 colon, 103%; with MCF7 breast, 87.4%; in the assay with HCT-116 colon, 83.8%. The growth in the assay on HCC-2998 colon was 88.6%; in the assay with KM12 colon it was 97.1%.
For `COC(=O)c1oc2c(C(=O)/C=C/c3ccc(OC)cc3)c(OCCN3CCOCC3)ccc2c1C`, the growth was 14% with T-47D breast; -6.36% (active) with BT-549 breast; 20% with MDA-MB-435 melanoma; -96.8% (active) with SW-620 colon; 10.5% with MCF7 breast; -73.9% (active) in the assay on HCT-116 colon. For the same molecule, the growth in the assay with HCC-2998 colon is 23.7%; in the assay on KM12 colon it was -10.1% (active).
On to `C#C[C@H](O)/C=C/CCCCCCC#C[C@H](O)CC[C@@H](O)C#CCCCCCC/C=C/[C@@H](O)C#C`, for which the growth with T-47D breast was 76%; with BT-549 breast, 93.9%; in the assay with MDA-MB-435 melanoma, 92.5%; in the assay with SW-620 colon, 71.9%; with MCF7 breast, 68.5%; in the assay with HCT-116 colon it was 57.3%. The growth in the assay with HCC-2998 colon is 95.2%; in the assay on KM12 colon, 93.2%.
For the molecule `O=C(Nc1ccc(F)cc1)Nc1ccc(Cl)c([N+](=O)[O-])c1`, the growth in the assay with T-47D breast is 6.68% (active); in the assay with BT-549 breast, 42.4%; in the assay with MDA-MB-435 melanoma, 21.1%; in the assay with SW-620 colon, 19%; in the assay with MCF7 breast, 7.97% (active); with HCT-116 colon, 7.12% (active). Moreover, the growth with HCC-2998 colon was 20.2%; in the assay on KM12 colon it was 12.4%.
